About 8,600 (12%) of roughly 69,000 compounds showed an effect of 50% or more. For the sample, strong results were picked, then their nearest neighbours and some compounds at random.

These results are taken from ChEMBL document CHEMBL4513216, “Probing the Open Global Health Chemical Diversity Library for Multistage-Active Starting Points for Next-Generation Antimalarials” (ACS Infect Dis, 2020).

The assay concerns Plasmodium berghei. As to the kind of experiment: Screen against P. berghei liver stage (PbLuc), transformed with Luciferase, at 10uM. Conditions: tested at 10 uM. Type of assay: functional, HepG2.
For the molecule `COCCN1CCC2(CC1)CN(C(=O)c1cccs1)CCO2`, the INHIBITION worked out at -23.3%. Take `CCNC(=O)CN(CC)C(=O)c1cccc(Nc2cnn(C)c2)c1`: the INHIBITION is 70.3%.

For the molecule `CN(Cc1ccc([S+](C)[O-])cc1)c1ccc(Cl)cn1` (stereo unspecified), the INHIBITION is 33%. Under `FC(F)(F)c1cccc(OC2CCN(Cc3c[nH]cn3)CC2)c1` stands 88%.

On to `CC(C)=CCN1CC2(CCN(C(=O)CCn3ccnc3C)CC2)CC1=O`, for which the INHIBITION is 27.7%.

Take `C[C@@H]1CN(S(=O)(=O)c2ccc(F)cc2Cl)C[C@]1(C)O`: the INHIBITION was determined as 5.94%.

`Cc1noc(C)c1CN1CCn2cc(CN3CCCCC3)nc2C1`: the INHIBITION worked out at -33.1%. For `CC1=Nc2c(c(=O)[nH]n2C(C)C)C(c2ccc3c(c2)n(C)c(=O)n3C)S1` (stereo unspecified) the value was -39.6%; for `CN(CCNC(=O)Nc1ccn(C)n1)Cc1ccc(F)cc1`, 52.7%; for `COc1c(C(=O)N2CCNC(=O)C2)cnc2c1c(C)nn2C`, -25.1%. Under `CNC(=O)COc1ccc(CNc2cncc(-n3cccn3)n2)cc1` stands 23.4%; under `CN1C(=O)C(c2ccccc2)CC12CCN(CCO)CC2` (stereo unspecified), -9.26%; under `O=C(c1ccc(Cn2ccccc2=O)o1)N1CCSCC1`, 20.45%. Take `CCC(C)CN1CCC(n2cc(C3CCCCC3)nn2)CC1` (stereo unspecified): the INHIBITION amounted to 77.6%. Under `CC(NC(=O)C1CCCC1)c1nc(-c2ccccc2)c[nH]1` (stereo unspecified) stands 31.7%; under `Cc1cc(-c2n[nH]c3c2CN(S(=O)(=O)c2ccsc2)CC3)c(C)o1`, 54.4%; under `COc1nccnc1-c1cc(NC2CCNCC2)nc2[nH]ccc12`, -2.69%. For `Cn1cccc1C(=O)N1CCn2nnc(COc3cccnc3)c2C1` the value was -6.21%; for `CC(=O)c1ccc(-c2cnn(CC(=O)Nc3ccnn3C)c2)nc1`, 46.1%. For `O=C(c1cccc(F)c1)N1CCc2ncc(Cn3cccn3)n2CC1` the value was 3.58%; for `CCCN1CCN(C(=O)c2cc[nH]n2)[C@H]2CS(=O)(=O)C[C@H]21`, 53.9%; for `Cc1ccc(N2CCOC(C)(C(=O)N(C)C)C2)nn1` (stereo unspecified), 18.3%.

Regarding `OCCN1CCC2(CCc3cc(-c4ccoc4)ccc32)CC1`, the INHIBITION is listed as 28.2%. For `COCc1nc(CNC2CCC3(CCNCC3)CC2)no1`, the INHIBITION was 12.1%. Consider `COc1ccc(N(c2ccccc2)c2ccc(C(=O)O)s2)cc1`, for which the INHIBITION worked out at 66.4%. For `COCCNC(=O)N1CC(Cc2ccccc2F)C1` the value was -20.6%.

In the case of `O=C(c1cc[nH]n1)N1CCC(F)(F)C2(CCN(c3ccccn3)C2)C1` (stereo unspecified), the INHIBITION turned out to be 37.8%. Under `Cc1cccc(C(C)(C)NC(=O)CS(=O)(=O)CC(C)C)c1` stands 64.5%; under `COc1ccc(C[C@H]2CN(C(=O)C3CC3)CC[C@H]2OC)cc1`, 11.2%. Under `COCC(=O)N1CC[C@H]2C[C@H](C)O[C@@H]2C1` stands 38.1%; under `O[C@@H]1CN(Cc2ccc(F)c(F)c2)CC[C@H]1NCc1ccccn1`, 46.7%; under `CN1C[C@H](O)[C@]2(CCN(Cc3ccc(OC(F)(F)F)cc3)C2)S1(=O)=O`, 26%. Take `CNC(=O)NC(=O)CN1CCN(CC2CC2)c2ccccc21`: the INHIBITION amounted to 46.4%. Turning to `CCc1ncc(C(=O)N2CCCN(C3CCCCC3)CC2)cn1`, the INHIBITION turned out to be 37.7%.

For `Cc1ccc(CN2CCc3c(nc4cc(C5CC5)nn4c3O)C2)s1`, the INHIBITION came out at 44.3%. Regarding `CC(Cc1ccco1)NC(=O)NCc1ncnn1C` (stereo unspecified), the INHIBITION is 86.2%. For `Cc1cn2nc(N3CCN(Cc4cc(C)on4)CC3)sc2n1` the value was 7.08%; for `Cc1n[nH]cc1CNC(C)c1cccc(N2CCCC2=O)c1` (stereo unspecified), 0.643%. For `Cc1cc(=O)[nH]cc1C(=O)N1CCN(C)c2ccccc2C1` the value was 42.8%; for `O=C(c1nc(Cc2c[nH]c3ccccc23)no1)N1CCCCC1`, 55.4%; for `CNc1cccc(C2CCN(C(C)=O)CC2)n1`, -9.51%. Under `Cc1cc(C(F)(F)F)nc(CNC(=O)CCC2CCCCN2C)n1` (stereo unspecified) stands 38.7%.

As to `COc1cccc(Cn2c(C3CCNCC3)cc3cccnc32)c1`, the INHIBITION was 10.82%. Turning to `CCn1ccnc1C1CCN(C(=O)C(O)c2ccc(Cl)cc2)CC1` (stereo unspecified), the INHIBITION was found to be 6.66%. For `O=C(Cc1ccccc1)N1CCC2(CC1)CC(Nc1cnccn1)CO2` (stereo unspecified) the value was 31.5%. For `CS(=O)(=O)N1CCCCC12CCCN(Cc1nccs1)C2` (stereo unspecified) the value was 60.3%; for `Cc1cc2c(=O)n3c(nc2s1)CCN(Cc1cnc(C)n1C)CC3`, 23.2%; for `CCCn1c(C)c(CC(=O)NC(C)(C)CO)c2c1CC(C)(C)CC2=O`, 4.25%. Under `c1cnc(NCc2cncc3c2CCN(CC2CC2)C3)nc1` stands 48.4%. Take `O=C1NCC2=Nc3ccccc3NC(c3ccccc3)C12` (stereo unspecified): the INHIBITION came out at 7.92%. Under `CNc1cc(C2CN(Cc3scnc3C)CCO2)nc(C)n1` (stereo unspecified) stands -26.2%. Under `Oc1ccc(C2Nc3ccccc3C3=NCCCN32)cc1` (stereo unspecified) stands 36.4%; under `O=C(c1cscn1)N1CC[C@@H]2[C@@H]1CCN2CC1CCOC1` (stereo partly specified), 49.4%. Turning to `COc1ccccc1C1(CNc2cn[nH]c(=O)c2Cl)CCOCC1`, the INHIBITION is listed as -9.69%.

In the case of `O=C(Cn1ccc2ccccc21)Nc1cc(N2CCOCC2)ncn1`, the INHIBITION came out at 30.5%. Under `CC(=O)N1N=C(COc2ccc(Cl)cc2)OC1c1ccccc1` (stereo unspecified) stands 68.9%; under `COCCC(=O)N1C[C@H]2CCC[C@@]2(COC)C1`, 24.6%; under `CC(C)(C)NC(=O)CNc1ncccn1`, -1.85%. Under `Cn1cncc1CN1CCOC(Cc2ccccc2)C1` (stereo unspecified) stands -54.1%; under `CC(C)N1CC2(CCCN(c3ccnc4ccccc34)C2)CCC1=O` (stereo unspecified), 65.1%.

For the molecule `CCC(C(=O)NCC1CCN(c2ccncc2)CC1)N(C)C` (stereo unspecified), the INHIBITION is listed as 34.9%. For `Cc1cc(NCC2CCCCC2)n2ncnc2n1` the value was 9.8%; for `COCCOc1ccc(F)cc1NCc1nc2ccccc2n1C`, -3.12%. With `O=C1[C@H]2CN(C3CCOCC3)C[C@H]2CN1Cc1ccncc1`, the INHIBITION is recorded as -2.46%.

`O=C(O)[C@@H]1CN(C(=O)CCC(F)(F)F)C[C@H]1c1ccncc1`: the INHIBITION amounted to 11.6%. Under `Cn1cnc2c1C(COCC1CC1)CN(C(=O)Cc1ccsc1)C2` (stereo unspecified) stands 11.1%; under `O=C(COc1ccccc1)NCC1CC1`, 3.63%. Under `Cn1ncc2c(=O)[nH]c(CN3CCCC3c3ccsc3)nc21` (stereo unspecified) stands -19.6%; under `CC1(C)[C@@H]2CC=C(CN3CCCn4nc(CNS(C)(=O)=O)cc4C3)[C@H]1C2`, 25.7%.

On to `Cc1nccc(C2(C)CCCNC2)n1` (stereo unspecified), for which the INHIBITION is 40.4%. For `CCOC1CC2(CCN(c3cnccn3)CC2)c2ccccc21` (stereo unspecified) the value was 37.9%; for `Cn1cc(CNCC2(N3CCCCC3)Cc3ccccc3C2)cn1`, 78.1%. Under `O=C(Cc1ccccn1)N1CCN2C[C@H](OCCN3CCCC3)C[C@H]2C1` stands 68.4%; under `COc1cccc(C2=CCN(CCN3CCOC3=O)CC2)c1`, 9.37%. For `CN(C)C(=O)CN1C[C@H]2CC[C@@H](C1)N(Cc1cc(F)ccc1F)C2` the value was 0.139%; for `COCCN1C[C@H]2CN(Cc3cccc(OC)c3)CCN2C1=O`, 24.8%. For the molecule `COCCNC(=O)c1ccc(NCc2c(C)noc2C)cc1Cl`, the INHIBITION came to 2.03%. On to `N#CC1CCCN(c2ncnc3c2CCN(Cc2ccccc2)CC3)C1` (stereo unspecified), for which the INHIBITION stood at 67.8%. With `CCn1nc2c(cc1=O)CN(CCCN1CCCC1=O)CC2`, the INHIBITION is reported as 16.8%. Under `Cc1nc(C)n(CC2CCCN(Cc3cc(C#N)ccc3F)C2)n1` (stereo unspecified) stands -2.53%; under `O=C(NCCC(=O)N1CCCc2ccccc21)c1ccc(F)cc1F`, 11.6%; under `Cc1c(CN2CCOCC2)c(O)n(CCc2ccccc2)c(=O)c1C#N`, 6%.

`CCOc1ccc(OCCN2CCC(N3CCNC3=O)CC2)cc1`: the INHIBITION is 81.8%. For `O=C1N(CC2CC2)CCC12CCN(c1ncccn1)CC2` the value was -2.6%; for `Cc1nnc(Nc2cccc(C3CCCN(Cc4ncc[nH]4)C3)n2)s1` (stereo unspecified), 62.9%; for `O=C(NCC1CCC1)c1cccc(CN2CCS(=O)(=O)CC2)c1`, 33.4%.

With `CN(C)C(=O)C1CCc2nnc(C(C)(C)C)n21` (stereo unspecified), the INHIBITION is on record as -7.25%. Under `CC(C)C(=O)Nc1cccc(CNC(=O)CSCc2ccccn2)c1` stands 24.2%; under `CC(Cn1cccn1)NC(=O)Cc1csc(C(C)C)n1` (stereo unspecified), 0.914%; under `O=C(O)c1cncc(Cc2ccc(F)cc2)c1`, -3.02%.

Take `COc1c(CNCc2cccnc2N2CCOCC2)c(C)nn1C`: the INHIBITION is -7.7%. For `CS(=O)(=O)N1CCC2(CCCN(Cc3ccccn3)C2)C1` (stereo unspecified) the value was -11.6%. For `CSCCCNc1ncnc2cccc(F)c12` the value was 56.7%; for `CCn1nc(C)c(CNC(=O)NCC(C)(O)c2ccccc2)c1C` (stereo unspecified), -6.12%.

For the molecule `CCc1nc(CNC2CCN(c3ccc(OC)cc3)CC2)cs1`, the INHIBITION was 34%.

Take `CC(O)CN1CCN(C(=O)c2ccn(-c3ccc(F)cc3)n2)CC1` (stereo unspecified): the INHIBITION is -7.35%. For `Fc1ccccc1CN1CCC(c2n[nH]c(C3CC3)n2)CC1` the value was -5.92%; for `CCC1CN(C)c2ccccc2CN1C(=O)Nc1ccccc1OC` (stereo unspecified), 63.5%.

As for `COCCn1ccc(NC(=O)CNC(=O)CC(C)(C)C)n1`, the INHIBITION worked out at 34.9%. Turning to `O=C(CC1CCCCC1)N1CCN(C(=O)NCc2ccccn2)CC1`, the INHIBITION turned out to be 12.7%. For the molecule `CN(C)c1cc(CNC(=O)c2cnccn2)ccn1`, the INHIBITION is reported as -6.14%. For `CO[C@@H]1c2ccccc2C2(CCN(C(=O)CNS(C)(=O)=O)CC2)[C@H]1O` the value was -6.61%; for `CN(C)CC1(O)CCN(C(=O)Cc2ccc3c(c2)CCC3)C1` (stereo unspecified), 19.5%. In the case of `COc1ccc(NC(=O)N2CCCC2c2ccco2)c(OC)c1` (stereo unspecified), the INHIBITION was 41.5%.

As to `Cc1ccc(C(=O)N2C[C@H]3CC[C@@H](C2)N(CC2CCC2)C3)s1`, the INHIBITION is reported as -26.4%.

`CN1CCCC1c1ccnc2nccn12` (stereo unspecified): the INHIBITION was 19.9%. For `COCCNc1c(-c2ccc(Cl)cc2)c(=O)c1=O` the value was 24.5%. For `CC(=O)N1CCN(CCNS(=O)(=O)c2c(F)cccc2F)CC1` the value was 31.6%; for `Cc1cc(N2CCC(N(C)Cc3cccnc3)C2=O)n(C)n1` (stereo unspecified), 59.3%; for `O=C(NCC1CCC2(CC1)OCCO2)c1cccc(-n2cccn2)c1`, 30.2%. Consider `CNS(=O)(=O)c1cccc(C(C)NCc2cccc(OC)c2)c1` (stereo unspecified), for which the INHIBITION is 20.1%.
